From paper PMC7819943, “Rice protein-binding microarrays: a tool to detect cis-acting elements near promoter regions in rice” come the findings set out here.

In all, about 68,000 sequences were measured (“fluorescence intensity (a.u.)”: median about 9,100, highest 2% from about 16,000 on). Shown is part of a subset that was picked to be rich in the highest values.

OsWRKY34, sequence (Q0JBA9 entry or part of it): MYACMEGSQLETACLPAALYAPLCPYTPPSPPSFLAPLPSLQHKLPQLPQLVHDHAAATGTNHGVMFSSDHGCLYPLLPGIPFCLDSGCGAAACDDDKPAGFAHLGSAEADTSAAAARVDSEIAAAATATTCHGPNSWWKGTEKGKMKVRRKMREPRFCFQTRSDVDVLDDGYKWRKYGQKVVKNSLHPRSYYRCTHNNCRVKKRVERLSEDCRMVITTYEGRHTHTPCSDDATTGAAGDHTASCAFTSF

The experiment concerns the target OsWRKY34 (Oryza sativa, UniProt Q0JBA9 1-250). Briefly: protein-binding microarray (RPBM); PBS, 2% BSA, 51.3 ng/ul salmon testes DNA, 50 uM zinc acetate, 200 nM TF, 25 C, 1 h; high values mean tight binding. The settings on record: protein: recombinant; tags: N-terminal polyhistidine and DsRed monomer fusion (pET32a); label: CyDye5-dUTP incorporated in the synthesized complementary strand; 3' TTTTT single-stranded linker to array surface; dsDNA, one strand shown. Put shortly: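 Transcription factors were made in E. coli BL21-CodonPlus as N-terminal fusions to a polyhistidine tag and DsRed, then purified on Ni–NTA. After primer extension with Cy5-dUTP and blocking with 2% BSA, a custom Agilent array was exposed for 1 h at 25 °C to 200 nM protein in PBS, 2% BSA, salmon testes DNA and 50 µM zinc acetate. Washed arrays were scanned on an Axon 4000B, and the binding signal is per-feature fluorescence intensity in arbitrary units.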
Turning to “GGCTGCCTGTGCATGGGAGGCGATGTGAGGGTGGGCAGGGCGGAGTCACCTAGTGCAG”, the binding signal was 9440 fluorescence intensity (a.u.).
The figure for “GCAACTGTGTTTTCAATTCTGCAAATGCTATTCTCTGTTACGGAGTCACCTAGTGCAG” is 11800 fluorescence intensity (a.u.).
The figure for “ATGGCCGCTGTCTTATGTCGTCTCGTTCAAATAAAATCTCCGGAGTCACCTAGTGCAG” is 8370 fluorescence intensity (a.u.); for “TTATCAAATATTCCATCCGTCTTTTTTGATATTTTAATTTCGGAGTCACCTAGTGCAG” it is 9840 fluorescence intensity (a.u.); for “TATTCTGTTGTATTATGATATTATATATATTTTTCTTCGACGGAGTCACCTAGTGCAG” it is 8980 fluorescence intensity (a.u.).
The figure for “GGTTTCTTCTCATTCTTCTTTTTTTCCTTTTTTCTACACGCGGAGTCACCTAGTGCAG” is 14000 fluorescence intensity (a.u.); for “GCCTTCATCATATTCCCAGCTGGTAACTCTATCCATTGACCGGAGTCACCTAGTGCAG” it is 16400 fluorescence intensity (a.u.); for “TACCTCCATATTTTAATGTATGACGCCGTTGACTTTTTATCGGAGTCACCTAGTGCAG” it is 28900 fluorescence intensity (a.u.).
“GCGGCGCGGCGGGGAGGAGGGAGGGGTGGCGTTGAGGTGGCGGAGTCACCTAGTGCAG”: the binding signal was 19300 fluorescence intensity (a.u.).
“GATTCTAGTCAAATTTCTTTTAATTTTGACTACGTTTATACGGAGTCACCTAGTGCAG”: the binding signal is 11200 fluorescence intensity (a.u.).
With “CCTTTCACCCGCCCAAACTCATCCATCCATCGATCGCCCTCGGAGTCACCTAGTGCAG” the figure was 8560 fluorescence intensity (a.u.); with “AACCCATTACATAGCTGCAAGAAACCCAATCTTTCTTTACCGGAGTCACCTAGTGCAG”, 8420 fluorescence intensity (a.u.).
The figure for “ATAGGAGGGGTCATATTAGTAGGGTTTTTTTTGGACGGAGCGGAGTCACCTAGTGCAG” is 8260 fluorescence intensity (a.u.); for “TCCGTAAATCCAACATGGCACTATTACCGCCGGCTTAAATCGGAGTCACCTAGTGCAG” it is 56000 fluorescence intensity (a.u.); for “GGCGGCGGCGGCGGGGCGGCGTGGCGCCGAGGGAGGGGAACGGAGTCACCTAGTGCAG” it is 12500 fluorescence intensity (a.u.).
The figure for “TTCATGGAACATTCACGTGGATCATTCTCTCTCTCTCTCTCGGAGTCACCTAGTGCAG” is 8100 fluorescence intensity (a.u.).
For “CGCTCACTCGTCTCCTCTCGGTTTCTTTCTCTCTCTCTCTCGGAGTCACCTAGTGCAG”, the binding signal is 8160 fluorescence intensity (a.u.).
The figure for “CAGGTGGACGGCGGTGGTGGTGGTGGTGGTGGCGGCGATGCGGAGTCACCTAGTGCAG” is 17000 fluorescence intensity (a.u.); for “GTTCTGACTGTTGTGTTGTGGGTGTTTGGTTTATGAGCAGCGGAGTCACCTAGTGCAG” it is 8430 fluorescence intensity (a.u.).
The figure for “CTATAGGTGGATTTTTAGGGACTCACCCGTAAAAACAGGTCGGAGTCACCTAGTGCAG” is 26800 fluorescence intensity (a.u.).
The figure for “TTTAGATTTATTTTTTGTGACATAGGGAGTACTTTTTTTTCGGAGTCACCTAGTGCAG” is 9200 fluorescence intensity (a.u.); for “CAACCTCTCCGGGGCGGGGCTGGCCGGCGAGCTGGCGGCGCGGAGTCACCTAGTGCAG” it is 9150 fluorescence intensity (a.u.).
Turning to “TTGCTCACCAGAGCTACTACTACCGGTCTGTCACGCTCACCGGAGTCACCTAGTGCAG”, the binding signal is 9180 fluorescence intensity (a.u.).
The figure for “CGGAACCGCTCCTCGAGAAGCTCTCGAATTCCTCGTCGTCCGGAGTCACCTAGTGCAG” is 9310 fluorescence intensity (a.u.); for “GCCGGCCTGGGAGGCCGAAGGTTGGGGATGACAGGTGGGGCGGAGTCACCTAGTGCAG” it is 8920 fluorescence intensity (a.u.).
The figure for “TTTTTATATGTTTGGTTCTTATGAGTTCCTAAGTGTGAAACGGAGTCACCTAGTGCAG” is 8230 fluorescence intensity (a.u.); for “TTGATTCCGTGTCGCATATCTGTCTTAATTTCGTGGAAGGCGGAGTCACCTAGTGCAG” it is 9570 fluorescence intensity (a.u.); for “GGTTTGGTGGCGGAAAAGGTGGAGGCCTAGGTGGTGGTGGCGGAGTCACCTAGTGCAG” it is 8660 fluorescence intensity (a.u.).
For the sequence “TTGATTTCTCTGAGTTTGTGTTCTTGGCATCATCATCATTCGGAGTCACCTAGTGCAG”, the binding signal is 11400 fluorescence intensity (a.u.).
The figure for “GTTTTTCATATTTGACGATCAAACGGTGGTTTTAAAACTTCGGAGTCACCTAGTGCAG” is 8140 fluorescence intensity (a.u.); for “GTGGGAGAGGCCGGCCGAGGGGAGGAGAGGGGAGGGGTGCCGGAGTCACCTAGTGCAG” it is 10700 fluorescence intensity (a.u.).
As for “GTGTTTGATTTGCCTCTCTTAAGAACCACTGTGAAAACATCGGAGTCACCTAGTGCAG”, the binding signal was 9680 fluorescence intensity (a.u.).
The figure for “AGTATAACTTTTTTTTTGTCACTCTGTTATCTCACATCTGCGGAGTCACCTAGTGCAG” is 8760 fluorescence intensity (a.u.); for “TATTTTATCTCACTGGCTATTTCCTATGATTATTTATTTCCGGAGTCACCTAGTGCAG” it is 11400 fluorescence intensity (a.u.); for “AATTCTTTTGTCGTATTATCCTATCTACTTCCACTTATAACGGAGTCACCTAGTGCAG” it is 8560 fluorescence intensity (a.u.).
The figure for “TCTTAAGCGTGTTCATGGGTCTTGTTATGCTCAAGTCAAACGGAGTCACCTAGTGCAG” is 8950 fluorescence intensity (a.u.); for “GGCCTCATTCTGGGATCGTTTTATGGTGGGGTTATCGTTACGGAGTCACCTAGTGCAG” it is 20600 fluorescence intensity (a.u.); for “GACTGAGCTTTGTGGGTGGGTTGGTTGGTTGGTTATACAACGGAGTCACCTAGTGCAG” it is 30500 fluorescence intensity (a.u.).
With “TCTATTTTATTTGGGTGGGGATAGTTTTAGTGGGAATTTGCGGAGTCACCTAGTGCAG” the figure was 24200 fluorescence intensity (a.u.).
As to “CTAACATTCCCTATGCGGAAACACACACATTCATGCACACCGGAGTCACCTAGTGCAG”, the binding signal was 8860 fluorescence intensity (a.u.).
The figure for “ATATATATATATATATATATATAGAGAGAGAGAGAGAGACCGGAGTCACCTAGTGCAG” is 8980 fluorescence intensity (a.u.); for “GGTTCGTTCGTTCCTCCCGCGGCGACGGGGTGGGGCACACCGGAGTCACCTAGTGCAG” it is 8930 fluorescence intensity (a.u.); for “GGTGATCTTTGTATTCTTTTTCTGCAGCGAACATATAGCTCGGAGTCACCTAGTGCAG” it is 16300 fluorescence intensity (a.u.).
